KB-V1 cytotox: qHTS assay for MDR1-selective chemotherapeutics: Primary screen using the drug-selected MDR subline cells KB-V1. 3.4% of 400,000 active. Potency, µM (doses to about 46.1 µM), actives largely listed as cytotoxic. AID 1347076, 2019. KB-V1 MDR cells viability, CellTiter-Glo, 72 h; note: % is set by controls: 0 for no effect and ±100 for the full control effect; nearly all actives have a fitted effect of over 60% in size
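KB-V1 cells (P-gp-expressing MDR subline of KB-3-1) in phenol-red-free DMEM with 10% FBS were exposed to library compounds over a concentration series for 72 h at 37 degrees C. Viability read by CellTiter-Glo luminescence; concentration-effect curves fitted after normalization.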
ATXN2 expr inh: Primary qHTS for Inhibitors of ATXN expression. Potency, µM (series often up to 57 µM), without a hit: at the highest dose activity change, negative = inhibition, actives largely listed as inhibitors. HEK-293 ATXN2-luciferase reporter, luminescence, 24 h. 0.72% of 360,000 active; note: % is set by controls: 0 for no effect and ±100 for the full control effect; nearly all actives have a fitted effect of over 55% in size
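qHTS (up to 57 uM final) was run with 24 h compound exposure of reporter cells at 37 °C. Each well was multiplexed: SteadyGlo luminescence measured ATXN2-luciferase expression after a fluorogenic Gly-Phe-AFC viability readout (25 uM final).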
S2 tox: Viability Counterscreen for Primary qHTS for Inhibitors of ATXN expression; 0.49% of 400,000 active; Potency, µM (highest dose often 56.7 µM), hits mostly cytotoxic; S2 cells (HEK-293 line with an ATXN2-luciferase reporter) viability, CellTiter-Fluor protease fluorescence, 24 h; note: nearly all actives have a fitted effect of over 40% in size
HT1080-NT tox: qHTS for induction of synthetic lethality in tumor cells producing 2HG: qHTS for the HT-1080-NT fibrosarcoma cell line. HT-1080-NT fibrosarcoma viability, CellTiter-Glo ATP luminescence, 48 h. Potency, µM (top dose mostly 46.1 µM), without a hit: top-dose activity, negative = less viability, most hits filed as cytotoxic. 1.6% of 360,000 active;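 note: NT is the 2HG producing partner of a matched IDH1 knockdown line; 0% = DMSO-treated cells and -100% = media-only wells without cells; nearly all actives have a fitted effect of over 55% in size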
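A 48-hour cytotoxicity screen used HT-1080-NT cells plated 2 hours before compound delivery. ATP-based CellTiter-Glo luminescence measured viability, normalized to DMSO and no-cell controls.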
HT1080 IDH1KD tx: qHTS for induction of synthetic lethality in tumor cells producing 2HG: qHTS for the HT-1080-IDH1KD cell line. HT-1080 IDH1 knockdown viability, ATP luminescence, 48 h. Potency, µM (top dose mostly 46.1 µM), without a hit: at the highest dose activity, negative = toxicity, usual class: cytotoxic. 2% of 360,000 active. AID 686971, 2013;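 note: 0% = DMSO wells and -100% = cell-free medium wells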
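Using the IDH1-knockdown HT-1080 line run in the same batch and compound series as the NT line, viability after 48 h at 37 °C was determined by CellTiter-Glo luminescence and expressed as % activity.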
KB-3-1 cytotox: qHTS assay for MDR1-selective chemotherapeutics: Primary screen using the parental adenocarcinoma cell KB-3-1 | 1.4% of 400,000 active | KB-3-1 viability, CellTiter-Glo ATP luminescence, 72 h | Potency, µM (series often up to 46.1 µM), most hits filed as cytotoxic; note: % is set by controls: 0 for no effect and ±100 for the full control effect; nearly all actives have a fitted effect of over 60% in size
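Multi-concentration cytotoxicity screen in KB-3-1 cells grown in DMEM lacking phenol red with 10% FBS. After 72 h at 37 °C with compound, ATP-dependent luminescence was recorded.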
An asterisk follows results filed as active; i = inactive; ? = inconclusive; . = not tested or not shown; ! = repeats disagree; [ ] = remark or other dose. Sampled rows, rich in hits. Any-hit rate of the full collection: about 6.2%. Calls come from the whole dose curve; as a rule, active = well fitted curve in the direction sought with a large enough effect; inconclusive = small, poorly fitted or top-dose-only effect, or another doubt; inactive = no such curve, though single readings can be large; an effect the other way counts as inactive or inconclusive. Potency is the fitted concentration of half-maximal effect.

SMILES	KB-V1 cytotox	ATXN2 expr inh	S2 tox	HT1080-NT tox	HT1080 IDH1KD tx	KB-3-1 cytotox
O=C(Nc1cn(-c2ccccc2)nc1-c1ccc(F)cc1)c1ccccc1	16.4µM*	3.2%	i	0.2%	0.7%	i
O=S(=O)(NCC(c1ccco1)N1CCN(c2ccc(F)cc2)CC1)c1ccc(F)cc1 (stereo unspecified)	14.6µM*	-10.6%	i	-1.7%	-3.7%	i
Nc1nc2ccccc2n1Cc1ccc(F)cc1	.	-16.5%	i	.	.	.
Cc1cc(CC(C)C)n(-c2nc3ccccc3c(=O)n2OCc2ccccc2)n1	9.2µM*	3.9%	i	-13.3%	-14.3%	?
C(=NN1CCCCCC1)c1ccc2ccccc2n1	i	?	i	6.51µM*	?	?
O=C(CS)Nc1ccc2ccccc2c1	i	-18.9%	i	20.6µM*	20.6µM*	i
COc1ccccc1CNC(=O)C(=O)NCC(c1cccnc1)N1CCN(c2ccccc2)CC1 (stereo unspecified)	i	-27.4%	?	.	.	i
CC(=O)Nc1ccc(SCC(=O)c2ccc(Br)s2)cc1	i	30.3%	i	25.9µM*	18.4µM*	i
CCc1ccc2c(c1)C1(NN=C(c3ccc(C)cc3)S1)C(=O)N2 (stereo unspecified)	?	?	?	?	20.6µM*	?
COc1cc(S(=O)(=O)Nc2cccc(C)c2)ccc1NC(=O)c1cccnc1	20.6µM*	-3.2%	i	-2.1%	-8.3%	?
CCOC(=O)c1sc2ccc(S(=O)(=O)N3CCOCC3)cc2c1N	i	-0.9%	i	1.0%	0.6%	i
Cc1cccc(NC(=O)c2nc(S(C)(=O)=O)ncc2Cl)c1	i	?	?	.	.	i
Cc1ccc(NC(=O)c2nc(S(=O)(=O)Cc3ccccc3C)ncc2Cl)cc1C	18.4µM*	?	?	?	16.4µM*	?
COc1ccc(-c2cnc(C)o2)cc1S(=O)(=O)Nc1ccc(C)c(F)c1	5.8µM*	-11.2%	?	.	.	5.8µM*
CSc1ccc(C2c3c(-c4ccccc4O)n[nH]c3C(=O)N2Cc2ccncc2)cc1 (stereo unspecified)	i	0.0%	.	.	.	13µM*
Cc1ccc(Cc2c(-c3ccco3)nc3ccc(C)cn23)cc1	i	-12.4%	?	-18.3%	-29.0%	i
CSc1ccc(CCNC(=O)c2c(C)oc3ncn(C)c(=O)c23)cc1	i	-3.2%	i	.	.	i
O=C1c2ccccc2C(=O)N1CCCc1nc2ccccc2c(=O)n1Cc1ccco1	?	1.5%	i	2.9%	-1.8%[9.24 µM]	i
O=C(NCCN1CCOCC1)c1cc(-c2ccccc2)on1	i	-1.0%	?	-2.5%	?	i
CC1=C(C)/C(=N\OS(=O)(=O)c2ccccc2)C=CC1=O	15.8µM*	10µM*	11.2µM*	7.08µM*	8.91µM*	11.2µM*
O=c1c2cn[nH]c2nc(SCc2cccc(Br)c2)n1-c1ccc(Cl)cc1	i	.	.	.	.	i
S=C(NCc1ccco1)Nc1ccc(Cl)cc1Cl	18.4µM*	23.6%	i	-11.2%	-8.4%	?
CC1CN(CC(=O)NCCC2COc3ccccc3O2)Cc2cc(Cl)ccc2O1 (stereo unspecified)	.	.	i	.	.	.
COc1ccc(-c2nnc(SCc3cc(C)cc(C)c3)o2)cc1	20.6µM*	3.1%	?	21.8%	14.0%	i
O=C(/C=C/c1ccc(NC(=O)c2ccccc2-c2ccccc2C(=O)O)cc1)c1ccccc1	i	.	i	?	?	i
SMILES	KB-V1 cytotox	ATXN2 expr inh	S2 tox	HT1080-NT tox	HT1080 IDH1KD tx	KB-3-1 cytotox
O=S(=O)(O)c1cccc2c(N=Nc3ccc(O)c4ncccc34)cccc12	i	-7.0%	?	-6.4%	-10.5%	i
O=C(N/N=C/c1c[nH]c2ccccc12)C1COc2ccccc2O1 (stereo unspecified)	2.59µM*	-2.6%	?	3.66µM*	5.8µM*	5.8µM*
CC(C)C1N=C(c2ccc3c(c2)OCO3)CC(c2ccccc2O)N1 (stereo unspecified)	?	?	28.2µM*	?	?	?
COc1ccc(-n2nc(C(=O)N3CCN(c4cccc(C)c4C)CC3)c3c4ccccc4n(C)c3c2=O)cc1Cl	?	4.6%	i	.	.	?
CCOC(=O)c1cc(OC(=O)c2ccc(OC)c(OC)c2)n(-c2ccccc2)n1	i	24.3%	i	.	.	i
CS(=O)c1ccc(-n2c(=O)n(Cc3ccccc3)c(=O)c3[nH]cnc32)cc1 (stereo unspecified)	i	-0.9%	i	4.2%	-1.7%	i
CN(Cc1ccon1)C(=O)c1cnn(-c2nccc(-c3ccc4c(c3)OCO4)n2)c1C1CC1	.	.	i	.	.	.
CN(C1CCCCC1)S(=O)(=O)CCNC(=O)c1ccccc1	i	0.9%	i	-0.6%	5.6%	i
OCC1OC(n2cnc3c(=S)nc[nH]c32)C(O)C1O (stereo unspecified)	?	.	.	.	.	0.581µM*
CC(C)(C)OC(=O)CNC(=O)c1[nH]cnc1C(=O)Nc1ccc(CNC(=O)OC(C)(C)C)cc1	?	31.6µM*	?	?	20.6µM*	?
CCc1nc(Sc2nnnn2-c2ccccc2)c2c3c(sc2n1)CCCC3	?	-7.6%	?	9.6%	3.1%	i
CCCCNC(=O)CC(C(=O)N1CCc2ccccc21)n1ccnc1 (stereo unspecified)	i	-2.9%	i	-1.4%	10.0%	i
S=C(c1cn(CCOc2ccccc2)c2ccccc12)N1CCCC1	?	-18.4%	i	?	?	?
O=C(COc1ccccc1)Nc1ccc2nc(SCC(=O)N3CCc4ccccc43)sc2c1	i	3.8%	i	.	.	i
COc1cc(C2c3c(-c4c(C)cc(C)cc4O)n[nH]c3C(=O)N2Cc2ccco2)cc(OC)c1OC (stereo unspecified)	i	-5.1%	i	.	.	i
COc1ccc2[nH]cc(CCCN3C(=O)c4ccccc4C3=O)c2c1	23.1µM*	-6.5%	i	-14.7%	-20.6%	i

Assay outcomes as filed in PubChem.
